# Test results reported in PubChem BioAssay AID720504 (National Center for Advancing Translational Sciences (NCATS), 2013).
# In all, about 360,000 compounds went through this assay and about 10,000 (2.8%) were called active. About 4% were inconclusive and are not listed. Calls come from the whole dose curve; as a rule, active = well fitted inhibition curve with a large enough effect; inconclusive = small, poorly fitted or top-dose-only effect; inactive = flat fitted curve, though single readings scatter. The list comes from a sample in which actives are over-represented; it also holds similar structures and randomly drawn compounds.
# Biological target: Serine/threonine-protein kinase PLK1 (Homo sapiens) (UniProt P53350)
# Sequence (P53350 whole entry, looked up, the tested form may be a part): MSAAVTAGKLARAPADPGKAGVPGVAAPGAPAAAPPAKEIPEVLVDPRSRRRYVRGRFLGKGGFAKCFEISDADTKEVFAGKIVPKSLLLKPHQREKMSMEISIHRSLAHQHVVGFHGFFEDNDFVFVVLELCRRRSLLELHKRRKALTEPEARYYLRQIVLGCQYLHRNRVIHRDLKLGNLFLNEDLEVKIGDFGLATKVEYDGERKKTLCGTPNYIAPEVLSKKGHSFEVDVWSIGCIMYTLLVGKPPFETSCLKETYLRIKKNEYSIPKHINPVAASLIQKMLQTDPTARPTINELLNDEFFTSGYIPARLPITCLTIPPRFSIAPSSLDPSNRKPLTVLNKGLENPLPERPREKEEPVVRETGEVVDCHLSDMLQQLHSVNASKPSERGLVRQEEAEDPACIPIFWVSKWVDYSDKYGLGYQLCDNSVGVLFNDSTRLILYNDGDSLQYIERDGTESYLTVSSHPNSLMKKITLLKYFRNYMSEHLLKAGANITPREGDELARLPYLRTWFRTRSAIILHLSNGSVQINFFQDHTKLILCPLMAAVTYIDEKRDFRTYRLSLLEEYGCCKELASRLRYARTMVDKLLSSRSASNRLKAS
# Assay: qHTS for Inhibitors of PLK1-PDB (polo-like kinase 1 - polo-box domain): Primary Screen; note: nearly all actives have a fitted effect of over 65% in size; for max response, negative = inhibition: series mostly up to about 57 µM
# Conditions: Plk1 PBD binding of FITC phosphopeptide, fluorescence polarization
# % is set by controls: 0 for no effect and ±100 for the full control effect; potency is the fitted concentration of half-maximal effect.
SMILES,"max response, negative = inhibition",Potency
COc1cc(-c2n[nH]c(=S)n2Cc2ccccc2)cc(OC)c1OC,-6.45% (inactive),–
Cc1ccc(S(=O)(=O)/N=C(/Nc2ccc3[nH]c(=O)[nH]c3c2)c2ccccc2)cc1,-15.4% (inactive),–
Cc1cc(C)c(C#N)c(SCc2ccc3c(c2)OCO3)n1,-1.63% (inactive),–
COc1ccc(C(C)(C)C)cc1NC(=O)CN(C)C1=NS(=O)(=O)c2ccccc21,-6.05% (inactive),–
Cc1ccc(CN2CCN(Cc3ccc4ncccc4c3)CC2CCO)cc1 (stereo unspecified),-1.02% (inactive),–
COc1ccc(C2OC(CCc3ccccc3)Cc3[nH]c(=S)[nH]c(=O)c32)cc1 (stereo unspecified),-0.658% (inactive),–
CC(=O)c1cccc(NC(=O)c2cc(C)nn2-c2ccccc2)c1,5.02% (inactive),–
CC(C)CNC(=O)C1(C)CCCN1C(=O)CSc1ccccc1 (stereo unspecified),-9.29% (inactive),–
CN1CCN(C(=O)Cn2c(C(F)(F)F)nc3ccccc32)CC1,-6.38% (inactive),–
CCc1nc2ccc(C(=O)Nc3ccc(OC)c(OC)c3)cn2c1N(C)C(=O)c1cccc(OC)c1,-6.83% (inactive),–
COCCCNC(NC(=O)c1ccc(OC)cc1)C(Cl)(Cl)Cl (stereo unspecified),5.66% (inactive),–
N#Cc1c(C(F)(F)F)cc(-c2ccccc2)nc1SCC(=O)N1CCOCC1,-6.59% (inactive),–
CN1OC[C@@H]2CN(C(=O)c3cccnc3)[C@H](c3ccc(N4CCCCC4)cc3)C[C@@H]21,-6.62% (inactive),–
O=C(Nc1ccc2c(c1)OCCO2)C(C1CC1)N1CCC(Cc2ccccc2)CC1 (stereo unspecified),1.88% (inactive),–
COc1cccc(CN(C)C(=O)CC[C@H]2O[C@@H](n3cnc4c(NC(=O)c5ccccc5)ncnc43)[C@H](O)[C@@H]2O)c1,-1.63% (inactive),–
O=C1Nc2ccccc2-n2nnnc2C1N1CCN(c2cccc(C(F)(F)F)n2)CC1 (stereo unspecified),-6.8% (inactive),–
O=C(Oc1ccc(F)cc1)N1CCOCC1,-11.5% (inactive),–
CC(C)NC(=O)Nc1ccc2c(c1)C(=O)N([C@H](C)CO)C[C@H](C)[C@@H](CN(C)Cc1ccc(C(F)(F)F)cc1)OCCCC[C@@H](C)O2,-16.7% (inactive),–
C[C@@H]1CN([C@H](C)CO)S(=O)(=O)c2ccc(C#C[C@@H](C)O)cc2O[C@@H]1CN(C)Cc1ccc(-c2ccccc2)cc1,-3.99% (inactive),–
Cc1ccc(NC(=O)Nc2ccccc2)c(Br)c1,-8.61% (inactive),–
COc1cc(C(=O)N2CCN(C3CCC(C)CC3)CC2)cc(OC)c1OC (stereo unspecified),-10% (inactive),–
COc1cccc(OCC(=O)NCCS(=O)(=O)N2CCN(c3ccccc3)CC2)c1,-0.74% (inactive),–

SMILES,"max response, negative = inhibition",Potency
CN(C)c1nc(=Nc2cccc(Cl)c2)ss1,–,6.7 µM (active)
COc1ccccc1NC(=O)C1=C(C)NC(=O)NC1c1ccc(C)s1 (stereo unspecified),-4.66% (inactive),–
CCCCN(C=O)c1c(CC)nc2c(OCc3ccccc3C(=O)OC)cccn12,-4.2% (inactive),–
CN(C)CCOC1c2ccccc2-c2ccccc21,–,29.9 µM (active)
CC(=O)c1cccc(NC(=O)C2COc3ccccc3O2)c1 (stereo unspecified),2.4% (inactive),–
O=c1cc(CN2CCCCCCC2)c2c(ccc3ccccc32)o1,-3.34% (inactive),–
COC(=O)[C@]12CCCCC=C1N(CCC1=CCCCC1)C(=O)[C@H](CC(=O)N1CCSCC1)C2,-4.1% (inactive),–
CC1(C(=O)NS(=O)(=O)c2ccccc2)CCN1C(=O)c1ccccc1 (stereo unspecified),-4.3% (inactive),–
CCN(C(=O)COC(=O)c1sccc1C)c1c(N)n(Cc2ccccc2)c(=O)[nH]c1=O,-3.78% (inactive),–
COc1ccc(NS(=O)(=O)c2ccc3oc(SCC(N)=O)nc3c2)cc1,-0.392% (inactive),–
CC(Sc1nnnn1C1CCCCC1)C(=O)O (stereo unspecified),–,4.23 µM (active)
Cc1cn([C@H]2C[C@H](O)[C@@H](CNC(=O)[C@H](N)Cc3cccnc3)O2)c(=O)[nH]c1=O,-0.77% (inactive),–
COC(=O)/C=C\C(=O)Nc1cccc([N+](=O)[O-])c1,–,5.97 µM (active)
CC(=O)c1cccc(-c2cnc3c(NC=O)cc(-c4ccc(N(C)C)cc4)cn23)c1,-10.2% (inactive),–
CCNC(=O)C1(C)CCCN(Cc2noc(-c3ccccc3OC)n2)C1 (stereo unspecified),-4.99% (inactive),–
Cc1cc(C(=O)N2CCCC2(C)C(=O)O)c(C)o1 (stereo unspecified),-5.24% (inactive),–
Cc1ccc(-c2nn(-c3ccccc3)cc2/C=C/C(=O)Nc2cccc(S(N)(=O)=O)c2)cc1,-5.39% (inactive),–
CCCCCCCCCCOC(=O)Cn1c(COc2ccc(C)cc2)[n+](C)c2ccccc21,-18.7% (inactive),–
Cc1cc(C)cc(NC(=O)C2CCCN2S(=O)(=O)c2cccc3cccnc23)c1 (stereo unspecified),-10.9% (inactive),–
CC(=O)O[C@H]1c2ccccc2-c2ccccc2[C@@H]1OC(C)=O,1.29% (inactive),–
CC1(C(=O)NS(=O)(=O)c2ccc(C#N)cc2)CCN1C(=O)c1ccc(C2CCCCC2)cc1 (stereo unspecified),-18.9% (inactive),–
COc1ccc(/C=C2/C(=O)OCc3cc(OC)c(OC)cc32)c(OC)c1,-13% (inactive),–

SMILES,"max response, negative = inhibition",Potency
CC(=O)Nc1cc(-c2cccc(CO)c2)cn2c(-c3cccc(C(F)(F)F)c3)cnc12,-14.2% (inactive),–
CCc1c(C)[nH]c(=S)c(C#N)c1C,–,29.9 µM (active)
COc1ccc(CNC(=O)c2ccc(-c3cccnc3)c3ccoc23)cc1OC,-7.35% (inactive),–
Cc1ccccc1N1CC(C(=O)Nc2nnc(SCCC3OCCO3)s2)CC1=O (stereo unspecified),–,21.2 µM (active)
CCOc1ccc2nc(NCCNC(=O)C(C)(C)C)c(C)cc2c1,–,26.7 µM (active)
Cc1ccc(C(=O)N/C(=C\c2ccc(F)cc2)C(=O)NCCN2CCOCC2)cc1,-16.1% (inactive),–
O=C(CSc1n[nH]c(-c2cccnc2)n1)Nc1ccnc2ccccc12,-8.72% (inactive),–
CCc1nnc(NS(=O)(=O)c2ccc(NC(=S)NC(=O)c3cccs3)cc2)s1,–,18.9 µM (active)
Cn1c(Nc2ccc(F)cc2)nc2cc(-c3ccsc3)sc2c1=O,-9.36% (inactive),–
CCN(C(=O)Nc1cccc2ccccc12)c1ccccc1,-4% (inactive),–
Brc1ccc2nc(-c3ccccc3)c(Cc3ccccc3)n2c1,-6.3% (inactive),–
CCn1cc(/C=C(\NC(=O)c2ccc(C)cc2)C(=O)NCCN2CCOCC2)c2ccccc21,–,26.7 µM (active)
O=C(COc1ccc(Cl)cc1)N1CCN(c2cccc(C(F)(F)F)c2)CC1,–,18.9 µM (active)
CC(C)OCCCNC(=O)CN1C(=O)/C(=C/c2ccccc2F)Oc2ccccc21,–,26.7 µM (active)
CCCOc1ccc(Cn2c(O)cc(=O)[nH]c2=O)cc1,-26.3% (inactive),–
CCCCC(=O)NC(c1ccc(OC)c(OC)c1)c1ccc2cccnc2c1O (stereo unspecified),-4.18% (inactive),–
CCc1ccc(NC(=O)C(=O)NNC(=O)c2cccs2)cc1,-20.4% (inactive),–
COc1ccc(-c2nc(SCC(=O)N3CCCC3)n[nH]2)cc1,-1.92% (inactive),–
CCn1c(SCC(=O)N/N=C/C=C/c2ccccc2[N+](=O)[O-])nnc1-c1ccccc1,–,23.8 µM (active)
CCCCc1c(-c2ccc(Br)cc2)ncn1CCc1ccccc1OC,3.4% (inactive),–
C=CCC[C@@H](CCCCC)OC(=O)/C=C/[C@@H](O)[C@H](O)C[C@H](O)CC=C,-3.6% (inactive),–
CCc1nc2ccc(C(=O)N(C)CCN(C)C)cn2c1N(CC)CCOC,-14.3% (inactive),–

SMILES,"max response, negative = inhibition",Potency
COC(=O)c1c(NC(=O)C(=O)N2CCCCC2)sc2c1CC(C)(C)OC2,-13.1% (inactive),–
CN(C(=O)COC(=O)c1ccc(Br)o1)c1c(N)n(Cc2ccccc2)c(=O)[nH]c1=O,2.32% (inactive),–
CCOC(=O)[C@]12CCCC=C1N(Cc1ccc3c(c1)OCO3)C(=O)[C@H](CC(=O)NCc1cccs1)C2,-29.1% (inactive),–
COc1ccc(C(=O)N2CCCC(C(=O)c3ccccc3OC)C2)cc1OC (stereo unspecified),-20.4% (inactive),–
CC(C)Oc1ccc(CC(=O)NNC(=S)Nc2ccc(Br)cc2)cc1,–,13.4 µM (active)
COc1ccc(Cl)cc1NC(=O)CCS(=O)(=O)c1ccc(Br)cc1,–,15 µM (active)
COc1cc(Cn2c3ccc(NC(=O)CC(C)c4ccccc4)cc3c(=O)n2C)ccc1F (stereo unspecified),-6.73% (inactive),–
CCOc1ccc(OCC)c(NC(=O)CN(C)S(=O)(=O)c2cccc3nsnc23)c1,–,29.9 µM (active)
Cc1csc(=O)n1CCC(=O)OCC(=O)Nc1ccc(N2CCOCC2)cc1,1% (inactive),–
CCN(CC(=O)Nc1cccc(S(=O)(=O)N2CCCCC2)c1)Cc1ccccc1,1.36% (inactive),–
O=C(Cn1c[n+](CC(=O)c2ccc([N+](=O)[O-])cc2)cn1)c1ccc([N+](=O)[O-])cc1,-8% (inactive),–
COc1ccc(-c2cc(C(=O)N3CCN(c4ccc(F)cc4)CC3)no2)cc1,-9.29% (inactive),–
Cc1nc2c(OCc3cccc(Cl)c3)cccn2c1N(C)CC1CC1,-10.4% (inactive),–
O=C(NCc1ccccn1)[C@@H]1CCCN1C(=O)[C@@H]1CCCN1C(=O)c1ccccc1,-3.01% (inactive),–
COc1ccccc1C(=O)Nc1ccc(C)c(S(=O)(=O)N2CCCCC2)c1,-5.05% (inactive),–
CSc1ccc(CN2CCC2(C)C(=O)NCc2ccccc2Br)cc1 (stereo unspecified),2.74% (inactive),–
CC1(C(=O)NCC2CCOCC2)Cc2c(-c3cccc(C(N)=O)c3)ccnc2O1 (stereo unspecified),-6.03% (inactive),–
CCOC(=O)c1sc(NC(=O)CSc2nc(C)cc(C(F)(F)F)n2)c(C#N)c1C,–,2.99 µM (active)
Cc1ccccc1C#CC1=CC(=O)CC(C)(C)C1,-11.2% (inactive),–
COc1cccc(-c2cc(C(=O)N/N=C/c3ccc(OC)c(COC(C)=O)c3)c3ccccc3n2)c1,–,29.9 µM (active)
